BAZ2B inh = qHTS Assay for Inhibitors of BAZ2B; hit rate 4.4% among 360,000; AlphaScreen BAZ2B-H3K14Ac peptide displacement; Potency, µM (highest dose often 114 µM), usual class: inhibitors; also: nearly all actives have a fitted effect of over 60% in size
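AlphaScreen luminescence quantifies BAZ2B engagement of H3K14Ac peptide; the protein and biotinylated peptide are both at 50 nM final, buffer PBS pH 7.4 with 0.01% Tween-20, all steps at room temperature.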
G9a inh = qHTS Assay for Inhibitors of Histone Lysine Methyltransferase G9a | G9a H3K9 monomethylation, AlphaScreen, 2 h | Potency, µM (series often up to 102 µM), actives largely listed as inhibitors | hit rate 8.8% among 350,000; also: nearly all actives have a fitted effect of over 75% in size
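Step 1: enzyme (final 20 nM) with compound, 15 min RT. Step 2: substrate peptide 500 nM and SAM 20 uM, 2 h RT. Step 3: anti-H3K9me1 antibody and AlphaScreen beads, 10 min, then plate read.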
HP1b binding inh = HTS for Inhibitors of HP1-beta Chromodomain Interactions with Methylated Histone Tails. AlphaScreen HP1-beta / biotin-H3K9me3 peptide binding. Potency, µM (doses to about 114 µM), most hits filed as inhibitors. hit rate 0.56% among 390,000. Chromobox protein homolog 1 (Homo sapiens), P83916; also: nearly all actives have a fitted effect of over 70% in size
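Compound inhibition of the preformed complex between 50 nM HP1-beta and 50 nM biotinylated H3K9me3 peptide was read by AlphaScreen. Buffer was PBS pH 7.4 with 0.01% Tween-20. Incubations ran 30 min at room temperature, with 10 ug/mL donor/acceptor beads.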
L3MBTL1 block = qHTS Assay for the Inhibitors of L3MBTL1; hit rate 0.66% among 230,000; Lethal(3)malignant brain tumor-like protein 1 (Homo sapiens), Q9Y468; AID 485360, 2010; AlphaScreen L3MBTL1–H3K9me1 peptide binding; Potency, µM (doses to about 57.1 µM), usual class: inhibitors; also: nearly all actives have a fitted effect of over 60% in size
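First, the protein-peptide complex forms for 30 min at room temperature (L3MBTL1 50 nM, biotinylated H3K9me1 peptide 75 nM). Next, compounds are pin-transferred and incubated 30 min. Finally, AlphaScreen beads are added and read after 30 min.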
JMJD2A Tudor inh = qHTS Assay for Inhibitors of JMJD2A-Tudor Domain | hit rate 4.4% among 390,000 | AlphaScreen JMJD2A-Tudor / H3K4me3 peptide binding | Potency, µM (top dose mostly 114 µM), most hits filed as inhibitors; also: nearly all actives have a fitted effect of over 50% in size
Target sequence (O75164 whole entry, looked up, the tested form may be a part): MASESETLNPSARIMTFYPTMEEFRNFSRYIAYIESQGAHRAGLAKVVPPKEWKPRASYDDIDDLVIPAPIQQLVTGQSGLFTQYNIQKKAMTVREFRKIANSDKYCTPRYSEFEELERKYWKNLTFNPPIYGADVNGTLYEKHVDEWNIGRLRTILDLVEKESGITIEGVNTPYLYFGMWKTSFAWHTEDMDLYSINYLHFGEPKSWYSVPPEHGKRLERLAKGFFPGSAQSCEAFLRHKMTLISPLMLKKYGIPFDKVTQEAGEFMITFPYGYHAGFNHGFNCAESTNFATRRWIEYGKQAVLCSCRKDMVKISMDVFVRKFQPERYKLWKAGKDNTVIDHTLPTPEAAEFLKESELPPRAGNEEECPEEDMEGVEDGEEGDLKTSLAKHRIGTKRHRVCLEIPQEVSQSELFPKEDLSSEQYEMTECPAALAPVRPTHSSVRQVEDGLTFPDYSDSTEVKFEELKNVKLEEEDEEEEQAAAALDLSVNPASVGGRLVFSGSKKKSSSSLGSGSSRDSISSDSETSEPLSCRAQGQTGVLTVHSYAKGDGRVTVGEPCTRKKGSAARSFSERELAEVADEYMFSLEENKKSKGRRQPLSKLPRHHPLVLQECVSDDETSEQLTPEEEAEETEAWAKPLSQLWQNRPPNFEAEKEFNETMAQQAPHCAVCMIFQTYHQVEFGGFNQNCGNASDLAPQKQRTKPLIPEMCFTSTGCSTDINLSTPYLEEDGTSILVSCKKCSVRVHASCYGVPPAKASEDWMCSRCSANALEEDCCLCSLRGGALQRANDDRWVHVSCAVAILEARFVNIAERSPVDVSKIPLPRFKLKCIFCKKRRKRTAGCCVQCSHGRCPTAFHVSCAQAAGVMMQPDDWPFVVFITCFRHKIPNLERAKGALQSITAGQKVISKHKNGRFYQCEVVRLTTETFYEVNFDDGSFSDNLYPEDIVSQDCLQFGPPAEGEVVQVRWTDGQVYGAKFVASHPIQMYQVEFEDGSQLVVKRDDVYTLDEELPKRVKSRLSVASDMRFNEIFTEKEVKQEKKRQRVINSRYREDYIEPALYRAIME
Large screens that a line does not name were inactive; ! = not confirmed by another sample. This is a sample that favours compounds with a hit; in the whole collection about 11% have one here. Calls follow the shape of the dose curve; as a rule, active = well fitted inhibition curve with a large enough effect; inconclusive = small, poorly fitted or top-dose-only effect; inactive = no such curve, though single readings can be large or run the other way.

O=C(O)c1nc(N2CCCC2)ncc1Cl	none (no result: L3MBTL1 block)
COc1ccccc1CN(Cc1cc2cc3c(cc2[nH]c1=O)OCCO3)Cc1nnnn1Cc1ccco1	BAZ2B inh inconclusive, G9a inh inconclusive, JMJD2A Tudor inh 35µM
Cc1nnc(NC(=O)c2nc(S(=O)(=O)Cc3ccccc3)ncc2Cl)s1	BAZ2B inh 50µM!, G9a inh 40µM, JMJD2A Tudor inh 32µM (no result: L3MBTL1 block)
O=c1cc(-c2ccccc2)[nH]n1-c1ccc([N+](=O)[O-])cc1	BAZ2B inh 45µM, G9a inh inconclusive, HP1b binding inh inconclusive, JMJD2A Tudor inh 35µM
CC1(C)Cc2cccc(OCC(O)CN3CCN(c4ccccn4)CC3)c2O1 (centres undefined)	none
COC(=O)[C@@]1(Cc2ccc(OC)cc2)[C@H]2c3cc(C(=O)N4CCCC4)n(CCO)c3C[C@H]2CN1C(=O)c1ccccc1	G9a inh 50µM
Cc1ccc(S(=O)(=O)N2CCC(N3CCN(Cc4ccccc4)C(=O)C3=O)CC2)cc1C	none (no result: L3MBTL1 block)
CCCCN(C(=O)c1ccc([N+](=O)[O-])o1)c1c(N)n(CC(C)C)c(=O)[nH]c1=O	G9a inh 28µM
CC(=O)Nc1sc(N/N=C/c2ccc(C)cc2)nc1-c1ccc(C)cc1	BAZ2B inh inconclusive, G9a inh inconclusive, HP1b binding inh inconclusive, JMJD2A Tudor inh 45µM
COc1ccc(OC)c(CNC(=O)Cn2nc(C)c3nn(-c4ccc(Cl)cc4)c(C)c3c2=O)c1	none (no result: L3MBTL1 block)
Clc1ccc(OCc2cn3cccnc3n2)c2ncccc12	none (no result: L3MBTL1 block)
O=C1C(Cl)=C(N2CCN(c3ccccc3[N+](=O)[O-])CC2)C(=O)c2ccccc21	BAZ2B inh 2.5µM, G9a inh 7.9µM, HP1b binding inh 8.9µM, L3MBTL1 block inconclusive, JMJD2A Tudor inh 5µM
COc1ccc(CCC(=O)N2CCN(S(=O)(=O)c3cccs3)CC2)cc1	G9a inh 45µM
O=C(O)c1cccc2c1C(=O)c1cc([N+](=O)[O-])ccc1-2	none (no result: BAZ2B inh, G9a inh, L3MBTL1 block)
O=C(NCCCN1CCOCC1)c1ccc2c(=O)n(Cc3cccc(Br)c3)c(=S)[nH]c2c1	G9a inh 35µM, HP1b binding inh inconclusive, JMJD2A Tudor inh inconclusive (no result: L3MBTL1 block)
CC(C)(C)C1CCC(=NNC(=O)C(=O)NCc2cccnc2)CC1 (centres undefined)	BAZ2B inh inconclusive, G9a inh inconclusive
Cc1cc(C)n(CCc2nc3c4ccccc4nc(N4CCN(c5ccccc5)CC4)n3n2)n1	none (no result: L3MBTL1 block)
C/C(N)=C(/C#N)C(=O)CSc1nnc(Nc2ccccc2C)s1	none
O=Cc1ccc(-c2ccccc2OC(F)(F)F)o1	none (no result: L3MBTL1 block)
CCc1nnc(NC(=O)CN2CCN(CC)CC2)s1	G9a inh 79.4µM
O=C(NCc1ccco1)c1cc(-c2ccccc2)c(N2CCOCC2)s1	G9a inh inconclusive (no result: L3MBTL1 block)
OC1CCN(Cc2cccc3ccccc23)CC1	BAZ2B inh 50µM, G9a inh inconclusive, HP1b binding inh inconclusive, JMJD2A Tudor inh 79µM
O=C(Nc1ccc2nc(SCC(=O)N3CCOCC3)sc2c1)c1ccc(Cl)cc1	none (no result: L3MBTL1 block)
CCn1nnc(NC(=O)CSc2ccc(Cl)cc2)n1	BAZ2B inh inconclusive, G9a inh 71µM, L3MBTL1 block inconclusive, JMJD2A Tudor inh inconclusive
Cc1ccc(NC(=O)c2ccc(Cl)c(N3C(=O)C=CC3=O)c2)cc1	BAZ2B inh 22.4µM, HP1b binding inh inconclusive, JMJD2A Tudor inh 7.94µM
CC1S/C(=N/N=C/c2cccc([N+](=O)[O-])c2)NC1=O (centres undefined)	BAZ2B inh inconclusive, G9a inh 12.6µM
COC(=O)c1ccc(N2OC3(C)C=CC2CC3)cc1 (centres undefined)	G9a inh 45µM
Cc1cc(C)c(NC(=O)Cn2c(=O)n(CCc3ccccc3)c(=O)c3ccccc32)c(C)c1	none (no result: L3MBTL1 block)
N#C/C(=C\c1ccc(Cl)c([N+](=O)[O-])c1)c1ccccn1	BAZ2B inh inconclusive, G9a inh inconclusive, HP1b binding inh inconclusive, JMJD2A Tudor inh inconclusive
COc1cc(C2C(C#N)=C(N)Oc3cc(C)oc(=O)c32)cc2c1OCO2 (centres undefined)	BAZ2B inh 56µM, G9a inh inconclusive (no result: L3MBTL1 block)
Cn1cccc1Cc1nnc(SCC(=O)NC2CCCC2)n1-c1ccc(F)cc1	G9a inh 71µM (no result: L3MBTL1 block)
CCOc1cc(/C=N/NS(=O)(=O)c2ccccc2)ccc1OS(=O)(=O)c1ccc(C)cc1	G9a inh 11µM (no result: L3MBTL1 block)
CSc1ccc(CN2CCC(CO)(Cc3ccc(Cl)cc3)CC2)cc1	none
Cc1ccsc1/C=N/n1c(-c2ccco2)n[nH]c1=S	G9a inh 0.794µM, JMJD2A Tudor inh 7.08µM
N/C(=N\OC(=O)N1c2ccccc2Sc2ccccc21)c1ccccc1	BAZ2B inh inconclusive, G9a inh 44.7µM, JMJD2A Tudor inh inconclusive
O=[N+]([O-])c1ccc(CN2CCN(c3nc4ccccc4s3)CC2)cc1	BAZ2B inh inconclusive (no result: L3MBTL1 block)
CC(=O)C1=C(c2ccc(Cl)c(Cl)c2)N(C(C)=O)n2cnnc2S1	none (no result: L3MBTL1 block)
Cc1cccc(NC(=O)c2c(C)cc(C)nc2SCC(=O)Nc2c(C)cc(C)cc2C)c1	none (no result: L3MBTL1 block)
CC(C)(C)c1ccc(S(=O)(=O)c2cnc(SCC(=O)Nc3ccc4c(c3)OCCO4)[nH]c2=O)cc1	BAZ2B inh inconclusive (no result: L3MBTL1 block)
CC(OC(=O)CCN=C1NS(=O)(=O)c2ccccc21)C(=O)N(C)c1ccccc1 (centres undefined)	none
COc1cccc(C2C(C(=O)c3ccc(C)o3)=C(O)C(=O)N2CCN2CCOCC2)c1 (centres undefined)	none (no result: G9a inh, L3MBTL1 block)
COc1cc(/C=N/n2c(-c3ccccc3)n[nH]c2=S)ccc1O	G9a inh 2.24µM, JMJD2A Tudor inh 5.01µM
COc1cccc(C(=O)N2CCCCC2CCN2CCCCC2)c1 (centres undefined)	none (no result: L3MBTL1 block)
Fc1ccc(C(c2ccc(F)cc2)N2CCN(C/C=C/c3ccccc3)CC2)cc1	BAZ2B inh inconclusive, G9a inh 21µM!, JMJD2A Tudor inh inconclusive
COCCNCCCOc1ccc(C)cc1Br	BAZ2B inh 56.2µM, JMJD2A Tudor inh 20µM (no result: G9a inh)
COc1ccccc1C1=Nn2c(nnc2-c2cccc(OC)c2OC)SC1	none (no result: BAZ2B inh, G9a inh, HP1b binding inh, L3MBTL1 block)
C/C(=N\NC(=O)c1ccc(N(C)C)cc1)c1ccc(C)c(C)c1	G9a inh 44.7µM
COc1cc(/C=N/S(=O)(=O)c2ccccc2)cc(OC)c1O	G9a inh inconclusive (no result: L3MBTL1 block)
CCOc1cc(-c2nc(C)c(C(C)=O)n2O)ccc1OCC(=O)Nc1cccc(C)c1	G9a inh 50µM
CCS(=O)(=O)N1Cc2ccccc2CC1C(=O)NC(C)C12CC3CC(CC(C3)C1)C2 (centres undefined)	G9a inh 14µM (no result: L3MBTL1 block)
CCCn1nc([N+](=O)[O-])c(C(C#N)c2nc3ccccc3s2)c(Cl)c1=O (centres undefined)	BAZ2B inh 10µM, G9a inh 7.08µM, HP1b binding inh 11.2µM, JMJD2A Tudor inh 15.8µM (no result: L3MBTL1 block)
O=C(O)c1cccc(Nc2nc(-c3ccc([N+](=O)[O-])cc3)nc3ccccc23)c1	BAZ2B inh 56.2µM, G9a inh inconclusive (no result: L3MBTL1 block)
CCCCC(CCC(=O)O)(C(=O)OCC)c1csc(Nc2ccc(OCC)cc2)n1 (centres undefined)	BAZ2B inh inconclusive, G9a inh 31.6µM
COc1ccc(C2C(C(=O)c3ccco3)=C(O)C(=O)N2CCc2ccccc2)cc1OC (centres undefined)	G9a inh 50µM, JMJD2A Tudor inh 79µM
COC(=O)c1ccc[n+](CC(=O)Nc2ccc(OC(F)F)cc2)c1	G9a inh 44.7µM, HP1b binding inh inconclusive, JMJD2A Tudor inh inconclusive
